Screens (PubChem BioAssay)
A selection: hits, their analogues and other compounds. The true share with any hit is near 5.5%.
CtBP-E1A blk: CtBP/E1A binding inhibition; 0.49% of 340,000 active; activity change, % (test concentration not listed); AlphaScreen GST-E1A/His-CtBP binding, 1536-well; hits give low values; in the data active = activity change below about -65%; inconclusive = mostly about -30% to -63%
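AlphaScreen with 125 nM GST-E1A and 125 nM His-CtBP (5X stocks) in Tris pH 8.0, 300 mM NaCl, BSA, Tween 20, TCEP. Compounds preincubated 2 h at 37 deg C, then glutathione donor/nickel acceptor beads added for 1 h at 37 deg C in dark.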
MBNL1 CUG block: inhibitors of human MBNL1 binding to CUG repeat RNA; AID 2675; Potency, µM (titrated, usually from 57.5 µM), usual class: inhibitors; Q9NR56; TR-FRET MBNL1-His/biotin-(CUG)12 binding, 665/545 ratio; 0.036% of 280,000 active; active = well fitted inhibition curve with a large enough effect in the signal ratio, with a control signal flat, not every such curve was filed as active; inconclusive = small, poorly fitted or top-dose-only effect, or effect the other way, or a change in a side signal; inactive = no such curve, though single readings can be large or run the other way; the % refers to the signal ratio
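TR-FRET readout: Ex 340 nm, 665/545 nm emission ratio, normalized to buffer-only (basal) and MBNL1-(CUG)12 controls. Complex of MBNL1-His with Biotin-(CUG)12, compounds 92 nM–58 uM, incubated 60 min at room temperature.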
Six1-Eya2 inh: inhibitors of human Six1/Eya2 interaction; Q15475+O00167; AlphaScreen GST-Six1/His-Eya2 binding, biochemical; hits give low values; activity change, % (no concentration beside the values); 0.56% of 360,000 active; AID 651725; in the data active = activity change below about -65%; inconclusive = mostly about -30% to -63%
Target sequence (O00167 whole entry, looked up): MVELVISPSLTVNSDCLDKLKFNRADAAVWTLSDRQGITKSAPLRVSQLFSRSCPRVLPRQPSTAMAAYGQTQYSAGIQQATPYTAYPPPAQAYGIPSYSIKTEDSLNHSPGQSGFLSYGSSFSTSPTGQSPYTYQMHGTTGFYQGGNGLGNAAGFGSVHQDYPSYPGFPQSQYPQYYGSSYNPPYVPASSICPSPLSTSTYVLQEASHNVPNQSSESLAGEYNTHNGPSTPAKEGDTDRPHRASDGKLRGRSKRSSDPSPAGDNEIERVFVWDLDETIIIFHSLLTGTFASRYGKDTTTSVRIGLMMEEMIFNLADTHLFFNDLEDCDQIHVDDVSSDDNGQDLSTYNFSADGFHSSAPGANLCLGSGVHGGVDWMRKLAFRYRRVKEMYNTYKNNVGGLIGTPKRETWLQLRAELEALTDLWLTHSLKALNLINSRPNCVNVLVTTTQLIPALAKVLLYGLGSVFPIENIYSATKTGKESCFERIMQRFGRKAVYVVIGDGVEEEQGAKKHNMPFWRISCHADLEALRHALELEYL
Target sequence (Q15475 whole entry, looked up): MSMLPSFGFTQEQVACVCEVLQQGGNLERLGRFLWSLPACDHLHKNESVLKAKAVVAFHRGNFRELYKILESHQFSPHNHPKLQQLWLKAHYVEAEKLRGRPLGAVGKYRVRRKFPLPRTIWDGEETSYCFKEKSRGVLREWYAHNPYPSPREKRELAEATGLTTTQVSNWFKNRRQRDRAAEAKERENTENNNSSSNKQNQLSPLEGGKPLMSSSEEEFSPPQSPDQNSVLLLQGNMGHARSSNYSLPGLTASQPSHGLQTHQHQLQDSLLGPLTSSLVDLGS
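Homogeneous AlphaScreen proximity assay pairing GST-Six1 with His-tagged Eya2 (added as 5X mix: 250 nM and 500 nM) in 50 mM Tris pH 8.0, 300 mM NaCl, 1 mM TCEP. Glutathione donor and nickel acceptor beads; 1 h, 37 °C, dark.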
RORg inh: inhibitors of mouse ROR gamma transcriptional activity | 5.4% of 310,000 active | P51450 | Drosophila S2 Gal4-RORgamma UAS-luciferase reporter, 20 h | Potency, µM (titrated, usually from 53.6 µM), hits mostly inhibitors; note: nearly all actives have a fitted effect of over 60% in size
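In this cell-based reporter format, copper sulfate (700 uM final) drives Gal4–ROR gamma fusion expression from a metallothionein promoter in Drosophila Schneider cells; compounds preincubated 1 hr, reporter read after 20 hr at ambient temperature.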
VP16 counter: counter-screen for ROR gamma inhibitors: Gal4-VP16 reporter | Potency, µM (titrated, usually from 53.6 µM), usual class: inhibitors | Drosophila S2 Gal4-VP16 UAS-luciferase, luminescence, 20 h | 3.5% of 310,000 active | AID 2546;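 note: Gal4-VP16 expression switched on by copper sulfate through the metallothionein promoter; nearly all actives have a fitted effect of over 50% in size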
CBFb-RUNX1 inh: CBF-beta/RUNX1 interaction disruption; Potency, µM (highest dose often 59.8 µM), usual class: inhibitors; Q01196+Q13951; AID 1477; 230,000 tested, under 10 active; AlphaScreen CBFb-His/RUNX1-biotin binding, biochemical
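Room-temperature protein-protein interaction test with 30 nM each of His-tagged CBF-beta and biotinylated RUNX1, 15 min with compound, then 90 min with nickel plus streptavidin beads. Signal read in AlphaScreen mode.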
Of the large screens only hits and unclear results are named; the others gave an inactive call. Unless noted, calls come from the whole dose curve; as a rule, active = well fitted curve in the direction sought with a large enough effect; inconclusive = small, poorly fitted or top-dose-only effect, or another doubt; inactive = no such curve, though single readings can be large; an effect the other way counts as inactive or inconclusive.

COCc1nnc(NC(=O)c2ccc(S(=O)(=O)N3CCCC3)cc2)o1	RORg inh 4.47µM, VP16 counter 11.2µM (no result: CBFb-RUNX1 inh)
COc1ccc(Cl)cc1C(=O)NNC(=S)NC(=O)c1cc(-c2ccc(Cl)cc2)nc2ccccc12	RORg inh 1.3µM, VP16 counter inconclusive
CC(C)C(=O)Nc1ccc(NC(=S)NC(=O)c2ccc([N+](=O)[O-])cc2)cc1	MBNL1 CUG block inconclusive, RORg inh 10µM
COc1ccc(OCC(=O)Nc2nc3ccccc3[nH]2)cc1	RORg inh 0.79µM
CC(C)C(=O)Nc1cccc(NC(=S)NC(=O)c2ccc([N+](=O)[O-])cc2)c1	MBNL1 CUG block inconclusive, RORg inh 11µM, VP16 counter inconclusive
Cc1c(C(c2ccccc2)c2c(C)n(C)n(-c3ccccc3)c2=O)c(=O)n(-c2ccccc2)n1C	none (no result: CBFb-RUNX1 inh)
Cc1cccc(N2C(=O)CC(Sc3ccccc3C(=O)O)C2=O)c1 (centres undefined)	MBNL1 CUG block inconclusive, RORg inh inconclusive, VP16 counter 5µM
Cc1cccc(NC(=S)N/N=C/c2c[nH]c3ccccc23)c1	RORg inh 2.51µM, VP16 counter 5.62µM (no result: MBNL1 CUG block)
COc1ccc(N=C2S/C(=C\c3ccc(N4CCOCC4)o3)C(=O)N2CCc2c[nH]c3ccccc23)cc1	RORg inh 6.3µM, VP16 counter 5µM (no result: CtBP-E1A blk, Six1-Eya2 inh)
COC(=O)/C=C/c1cccc([C@H]2[C@@H]3C=CC[C@@H](C)[C@@H]3C(=O)N2Cc2ccccc2)c1	none (no result: MBNL1 CUG block)
Cc1cccc(C)c1OC[C@H](C)N	none (no result: CtBP-E1A blk, MBNL1 CUG block, Six1-Eya2 inh)
O=C(CCn1c(=O)c2ccccc2n(Cc2ccccc2)c1=O)NC1CCN(Cc2ccccc2)CC1	RORg inh 0.112µM
CC(=O)c1sc(NC(=O)CSC(C)C(=O)Nc2cc(C)on2)nc1-c1ccccc1 (centres undefined)	none (no result: MBNL1 CUG block, RORg inh, VP16 counter, CBFb-RUNX1 inh)
Cc1nnc(SC(C)C(=O)N2CCc3ccccc32)s1 (centres undefined)	none
CCc1nnc(NC(=O)CSc2nnc(C)c(=O)n2N)s1	none (no result: CBFb-RUNX1 inh)
COc1ccc(NC(=O)N(C)C[C@@H]2Oc3cc(C#CCN(C)C)ccc3S(=O)(=O)N([C@H](C)CO)C[C@H]2C)cc1	none (no result: MBNL1 CUG block, RORg inh, VP16 counter, CBFb-RUNX1 inh)
Cc1cc(C)c2c(=O)n3c(nc2c1)C(Cc1ccccc1)NC(=O)c1cc2ccccc2cc1-3 (centres undefined)	none (no result: MBNL1 CUG block, RORg inh, VP16 counter, CBFb-RUNX1 inh)
COc1ccc(C2CC2/C(=N/O)c2ccccn2)cc1 (centres undefined)	RORg inh inconclusive, VP16 counter 3.2µM, CBFb-RUNX1 inh inconclusive
CC/C=C\C/C=C\C/C=C\C/C=C\C/C=C\C/C=C\CCC(=O)NCC(=O)O	none (no result: CtBP-E1A blk, MBNL1 CUG block, Six1-Eya2 inh)
CCOc1ccc(C(=O)Nc2ccc(NC(=O)c3cccs3)cc2)cc1[N+](=O)[O-]	RORg inh 14.1µM, VP16 counter inconclusive
COc1ccccc1N1CCN(Cc2nc(N)nc(Nc3ccc(C)c(Cl)c3)n2)CC1	RORg inh 11.2µM
Cc1cccc(NC(=S)N(CCCN2CCOCC2)Cc2ccccn2)c1	none
COC(=O)C1=NNC(C(=O)c2ccco2)C1c1ccc(OC)cc1 (centres undefined)	none
CCOc1ccc(Nc2nc(N)nc(CN3CCN(c4ccccc4F)CC3)n2)cc1	RORg inh 11.2µM
CC1CC(C)CN(C(=S)SCc2nc(N)nc(Nc3ccccc3)n2)C1 (centres undefined)	RORg inh 5.62µM, VP16 counter inconclusive
Cc1cccc2sc(NNC(=O)c3ccc4c(c3)OCCO4)nc12	MBNL1 CUG block inconclusive, RORg inh 7.94µM, VP16 counter 12.6µM
C=CCn1c(P(=O)(O)c2ccccc2)nc2ccccc21	none
CCOc1ccc(-c2cc(C(=O)O)c3ccccc3n2)cc1	RORg inh 7.9µM, VP16 counter 10µM
Cc1ccc(C2=NNC3(CCOC(C)(C)C3)S2)cc1 (centres undefined)	CtBP-E1A blk inconclusive, Six1-Eya2 inh inconclusive, RORg inh 5.6µM, VP16 counter 7.9µM
S=C(c1cn(Cc2ccc(Br)cc2)c2ccccc12)N1CCOCC1	RORg inh 14µM, VP16 counter inconclusive (no result: MBNL1 CUG block)
COC(=O)c1c(NC(=O)Cc2cccs2)sc2c1CCC(C)C2 (centres undefined)	RORg inh inconclusive
CCN(CC(=O)Nc1c(F)cccc1F)C(=O)CCN1C(=O)C2CC=CCC2C1=O (centres undefined)	none (no result: MBNL1 CUG block, RORg inh, VP16 counter, CBFb-RUNX1 inh)
CC(NC(=S)NC(=O)c1cccs1)c1ccccc1 (centres undefined)	none (no result: MBNL1 CUG block, RORg inh, VP16 counter, CBFb-RUNX1 inh)
Cc1nc(SCC(=O)NCC2CCCO2)c2c(C)c(C)sc2n1 (centres undefined)	none (no result: MBNL1 CUG block, RORg inh, VP16 counter, CBFb-RUNX1 inh)
Cc1ccc(Cl)c(NC(=S)N(CCCN2CCOCC2)Cc2ccco2)c1	RORg inh 8.9µM, VP16 counter inconclusive
CC1CCCC(C)N1CCCNC(=O)Cn1c(=O)c2cccn2c2cccnc21 (centres undefined)	none (no result: CBFb-RUNX1 inh)
CCCNC(=O)c1csc(Nc2cccc3ccccc23)n1	none (no result: CtBP-E1A blk, CBFb-RUNX1 inh)
COc1cc(C(=O)NNC(=S)NC(=O)c2ccc(F)cc2)cc(OC)c1OC	RORg inh inconclusive, VP16 counter inconclusive
Cc1ccc(NC(=S)N/N=C/c2c(C)[nH]c3ccccc23)cc1	RORg inh 2µM, VP16 counter 3.98µM
O=C(Cc1ccc(F)cc1)Oc1ccc(C(=S)N2CCCC2)cc1	Six1-Eya2 inh -71
CN(C)c1ccc(N=Nc2ccccc2C(=O)OCC(=O)N(C)c2ccccc2)cc1	CtBP-E1A blk -66, MBNL1 CUG block inconclusive, Six1-Eya2 inh -67, RORg inh inconclusive
CC(C)CC1=NN(C(=O)c2cccnc2)C(O)(C(F)(F)F)C1 (centres undefined)	RORg inh 11µM, VP16 counter 13µM (no result: MBNL1 CUG block)
COc1ccc(C2=Nc3ccccc3N(C(=O)c3ccc(C(F)(F)F)cc3)C2C(=O)Nc2c(C)cccc2C)cc1 (centres undefined)	none (no result: MBNL1 CUG block, RORg inh, VP16 counter, CBFb-RUNX1 inh)
N#CCCn1c(=O)c(-c2ccccc2)nc2cnc(N3CCOCC3)nc21	none (no result: CtBP-E1A blk, MBNL1 CUG block, Six1-Eya2 inh, CBFb-RUNX1 inh)
COc1ccc(CCNC(=O)c2cc(C)oc2C)cc1	none (no result: CBFb-RUNX1 inh)
COc1c(S(=O)(=O)N2CCN(C)CC2)ccc(Cl)c1Cl	none (no result: CBFb-RUNX1 inh)
O=C(N/N=C/c1ccco1)c1cc([N+](=O)[O-])cc([N+](=O)[O-])c1	RORg inh 5.6µM, VP16 counter 10µM (no result: MBNL1 CUG block)
CN(C)CCCn1c(NC(=O)C2CCCCC2)nc2ccccc21	none (no result: VP16 counter)
Cc1nnc(SCC(=O)NC2CCCc3c2cnn3-c2ccccc2F)o1 (centres undefined)	none (no result: CBFb-RUNX1 inh)
O=C(N/N=C/c1ccc(Br)o1)c1cc([N+](=O)[O-])cc([N+](=O)[O-])c1	MBNL1 CUG block inconclusive, RORg inh 1.6µM, VP16 counter 4.5µM (no result: CtBP-E1A blk)
COc1cc(NC(=O)CSc2ncnc3sc4c(c23)CCC(C)C4)c(C(=O)O)cc1OC (centres undefined)	RORg inh 11.2µM, VP16 counter inconclusive (no result: CBFb-RUNX1 inh)
CC(C)(C)NC(=O)C(=O)NNC(=O)c1ccc(C(C)(C)C)cc1	RORg inh 8.9µM, VP16 counter inconclusive
COc1cccc(NC(=O)[C@H](CC(C)C)NC(=O)[C@@H]2Cc3ccccc3CN2)c1	none (no result: CBFb-RUNX1 inh)
Cc1ccc(C(=O)Nc2ccc3c(c2)OCCO3)c(C)c1	RORg inh 3.2µM, VP16 counter 4.5µM (no result: CBFb-RUNX1 inh)
CC(C)C(=O)NC(Nc1cc(C(F)(F)F)ccc1Cl)C(Cl)(Cl)Cl (centres undefined)	none (no result: MBNL1 CUG block)
